# HP1b chromo inh – HTS for Inhibitors of HP1-beta Chromodomain Interactions with Methylated Histone Tails; AlphaScreen HP1-beta / biotin-H3K9me3 peptide binding; Potency, µM (top dose mostly 114 µM), for the others: top-dose activity change, negative = inhibition, most hits filed as inhibitors; 0.56% of 390,000 active; AID 540317, 2011; also: potency is read from the fitted curve at half-maximal effect; nearly all actives have a fitted effect of over 70% in size
# Target sequence (P83916 whole entry, looked up): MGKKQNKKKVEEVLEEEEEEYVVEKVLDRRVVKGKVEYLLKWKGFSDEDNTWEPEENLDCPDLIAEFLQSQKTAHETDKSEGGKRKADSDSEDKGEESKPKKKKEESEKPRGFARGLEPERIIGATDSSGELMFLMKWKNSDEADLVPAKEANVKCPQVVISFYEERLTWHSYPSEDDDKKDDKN
#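 HP1-beta protein (50 nM final) preincubated 30 min at room temperature with biotinylated H3(1-18)K9me3 peptide (50 nM) in PBS pH 7.4, 0.01% Tween-20, then compound added for 30 min. AlphaScreen streptavidin donor/nickel chelate acceptor beads (10 ug/mL final), 30 min dark, luminescence read.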
# PLK1 PBD inh – qHTS for Inhibitors of PLK1-PDB (polo-like kinase 1 - polo-box domain): Primary Screen; Potency, µM, for the others: max response, negative = inhibition, most hits filed as inhibitors; Plk1 PBD binding of FITC phosphopeptide, fluorescence polarization; 2.8% of 360,000 active; also: potency is read from the fitted curve at half-maximal effect; series mostly up to about 57 µM; % is scaled to controls: 0 for no effect and ±100 for the full control effect; nearly all actives have a fitted effect of over 65% in size
# Target sequence (P53350 whole entry, looked up, the tested form may be a part): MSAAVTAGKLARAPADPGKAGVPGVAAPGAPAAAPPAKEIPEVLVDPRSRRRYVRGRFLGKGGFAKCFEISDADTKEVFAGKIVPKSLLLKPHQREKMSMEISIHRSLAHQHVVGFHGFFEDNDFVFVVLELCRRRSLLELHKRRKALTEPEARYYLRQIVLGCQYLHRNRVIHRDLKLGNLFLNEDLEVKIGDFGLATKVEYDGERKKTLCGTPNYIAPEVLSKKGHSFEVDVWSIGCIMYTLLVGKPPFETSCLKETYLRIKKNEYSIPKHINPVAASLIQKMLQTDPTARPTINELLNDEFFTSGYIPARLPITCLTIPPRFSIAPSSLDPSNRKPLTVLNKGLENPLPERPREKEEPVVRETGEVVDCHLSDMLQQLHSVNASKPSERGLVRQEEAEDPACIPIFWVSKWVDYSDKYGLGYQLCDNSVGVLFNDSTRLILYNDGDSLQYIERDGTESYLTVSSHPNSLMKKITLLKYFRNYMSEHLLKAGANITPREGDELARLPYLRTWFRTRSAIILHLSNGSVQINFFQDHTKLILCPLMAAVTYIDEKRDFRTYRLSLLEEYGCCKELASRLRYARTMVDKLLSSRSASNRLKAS
# Sfp PPTase inh – qHTS Assay for Inhibitors of Bacillus subtilis Sfp phosphopantetheinyl transferase (PPTase); 4'-phosphopantetheinyl transferase ffp (Bacillus subtilis), Q9F4F7; Biochemical Sfp PPTase activity, qHTS; Potency, µM, for the others: largest response in the series, negative = inhibition, most hits filed as inhibitors; 3.5% of 310,000 active; AID 1490, 2009;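 also: the enzyme is Sfp with the accession as filed and its product quenches rhodamine fluorescence; potency is read from the fitted curve at half-maximal effect; 0% = enzyme reaction without inhibitor and -100% = no enzyme wells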
#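 Sfp 15 nM + cpd, 15 min RT; start w/ rhodamine-CoA 5 uM, BHQ-2-YbbR 12.5 uM (final); 50 mM Hepes pH 7.6, 10 mM MgCl2, 0.01% NP-40, 0.01% BSA; read 525/598 nm at 0 and 30 min.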
# BAZ2B inh – qHTS Assay for Inhibitors of BAZ2B. Potency, µM (top dose mostly 114 µM), for the others: at the highest dose activity change, negative = inhibition, usual class: inhibitors. 4.4% of 360,000 active. AlphaScreen BAZ2B-H3K14Ac peptide displacement; also: potency is read from the fitted curve at half-maximal effect; % is scaled to controls: 0 for no effect and ±100 for the full control effect; nearly all actives have a fitted effect of over 60% in size
#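 Complex of BAZ2B and biotin-H3K14Ac (50 nM apiece) forms over 30 min at RT, then faces library compounds up to 110 uM for another 30 min; AlphaScreen beads added, 20 min dark incubation, luminescence read.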
# JMJD2A Tudor inh – qHTS Assay for Inhibitors of JMJD2A-Tudor Domain. AlphaScreen JMJD2A-Tudor / H3K4me3 peptide binding. AID 504339, 2011. Potency, µM (titrated, usually from 114 µM), without a hit: at the highest dose activity change, negative = inhibition, actives largely listed as inhibitors. 4.4% of 390,000 active. Lysine-specific demethylase 4A (Homo sapiens), O75164; also: potency is read from the fitted curve at half-maximal effect; % is scaled to controls: 0 for no effect and ±100 for the full control effect; nearly all actives have a fitted effect of over 50% in size
# G9a inh-1 – qHTS Assay for Inhibitors of Histone Lysine Methyltransferase G9a. Histone-lysine N-methyltransferase EHMT2 (Homo sapiens), Q96KQ7. G9a H3K9 monomethylation, AlphaScreen, 2 h. Potency, µM (doses to about 102 µM), for the others: at the top dose activity, negative = inhibition, actives largely listed as inhibitors. 8.8% of 350,000 active. AID 504332, 2011; also: potency is read from the fitted curve at half-maximal effect; % is scaled to controls: 0 for no effect and ±100 for the full control effect; nearly all actives have a fitted effect of over 75% in size
#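 G9a (20 nM) was preincubated 15 min with compound, then reacted 2 h at room temperature with 500 nM biotin-H3K9 peptide and 20 µM SAM. Monomethyl-H3K9 detected by AlphaScreen using anti-H3K9me1 antibody.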
# Sfp PPTase conf – Confirmation qHTS Assay for Inhibitors of Bacillus subtilis Sfp phosphopantetheinyl transferase (PPTase); shares compounds with Sfp PPTase inh; Sfp PPTase enzymatic assay, qHTS titration; Potency, µM (series often up to 114 µM), for inactives: at the highest dose activity change, negative = inhibition, actives largely listed as inhibitors; 79% of 380 active; AID 2701, 2010;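 also: potency is read from the fitted curve at half-maximal effect; plate controls were uninhibited Sfp reaction for no effect and no enzyme control for full effect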
# Sfp PPTase gel – Gel-Based Assay for Inhibitors of Bacillus subtilis Sfp phosphopantetheinyl transferase (PPTase). shares compounds with Sfp PPTase inh. purified Sfp, gel-based phosphopantetheinylation read-out. Potency, µM, most hits filed as inhibitors. 20% of 210 active;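 active = potency below 100 µM; inconclusive = dose-dependent response but potency above 100 µM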;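 also: band intensities scaled against SCH202676 control wells before curve fitting; potency is an IC50 for inhibitors of Sfp transfer activity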
# G9a inh-2 – qHTS Assay for Inhibitors of Histone Lysine Methyltransferase G9a: Hit Confirmation; shares compounds with JMJD2A Tudor inh; G9a H3K9 monomethylation, AlphaScreen, 2 h; Potency, µM, most hits filed as inhibitors; 89% of 370 active; AID 588344, 2011; also: potency is read from the fitted curve at half-maximal effect; nearly all actives have a fitted effect of over 65% in size
# TbPYK inh – qHTS of Trypanosoma Brucei Inhibitors: Confirmatory Assay for Cherry-picked Compounds. shares compounds with PLK1 PBD inh. recombinant TbPYK, Kinase-Glo ATP luminescence. Potency, µM (top dose mostly 76.9 µM), without a hit: at the highest dose activity change, negative = inhibition, hits mostly inhibitors. 67% of 890 active; also: potency is read from the fitted curve at half-maximal effect; % is scaled to controls: 0 for no effect and ±100 for the full control effect; nearly all actives have a fitted effect of over 70% in size
# TbPYK ADP-Glo – qHTS of Trypanosoma Brucei Inhibitors: Orthogonal Assay for Cherry-picked Compounds | shares compounds with PLK1 PBD inh | recombinant TbPYK, ADP-Glo luminescence, 60 min | Potency, µM (titrated, usually from 76.9 µM), for inactives: at the top dose activity change, negative = inhibition, actives largely listed as inhibitors | 62% of 890 active; also: potency is read from the fitted curve at half-maximal effect; % is scaled to controls: 0 for no effect and ±100 for the full control effect; nearly all actives have a fitted effect of over 75% in size
# Active calls of the source: *; i = inactive; ? = inconclusive; · = no result given; ! = not confirmed by another sample; [ ] = remark or other dose. The list is not random: actives were taken first. Their share in the collection is about 12%. Unless noted, calls follow the shape of the dose curve; as a rule, active = well fitted curve in the direction sought with a large enough effect; inconclusive = small, poorly fitted or top-dose-only effect, or another doubt; inactive = no such curve, though single readings can be large; an effect the other way counts as inactive or inconclusive.
SMILES,HP1b chromo inh,PLK1 PBD inh,Sfp PPTase inh,BAZ2B inh,JMJD2A Tudor inh,G9a inh-1,Sfp PPTase conf,Sfp PPTase gel,others
Cc1ccc(/C=C/C(=O)NCCc2ccccc2)o1,?,26.7µM*,7.94µM*,?,28.2µM*,8.91µM*,18.7µM*,·,TbPYK inh=?;TbPYK ADP-Glo=?
N#C/C(=C/c1ccc(N2CCCCCC2)o1)c1ccc(Cl)cc1,-35.4%,-5.5%,5.01µM*,44.7µM*,39.8µM*,7.94µM*,18.7µM*,·,TbPYK inh=?;TbPYK ADP-Glo=35.5µM*
COc1cccc(CNc2ccc(N3CCC(C)CC3)cc2)c1OC,-69.0%,-3.9%,10µM*,39.8µM*,20µM*,?,?,i,G9a inh-2=2*
Cc1ccc(NC(=O)c2cc(=O)[nH]c3ccccc23)cc1C,40.5%,-12.6%,-7.1%,-25.8%,-5.6%,·,·,·,
CC(=O)c1ccc(-c2ccc(C3C4C=CCCC4(C)C(=O)N3Cc3ccccc3)c(F)c2)cc1 (stereo unspecified),3.8%,·,?,·,-28.3%,·,·,·,
CN1C(=O)C2(c3ccccc31)N(C)CC(c1ccccc1)C21SC(=S)N(Cc2ccco2)C1=O (stereo unspecified),-13.5%,-3.3%,-14.9%,5.3%,?,·,·,·,
c1ccc(CCn2cnc3ccccc32)cc1,26.6%,0.6%,15.1%,-1.1%,-13.7%,64.0%,·,·,
COc1cccc([C@@H]2Oc3ccc(OC)cc3C[C@H]2OC(=O)NCc2ccco2)c1,·,·,-3.4%,·,·,·,·,·,
Cc1ccc(NS(=O)(=O)c2ccc(NC(=O)C3CC3)cc2)c(C)c1,26.0%,1.5%,10.5%,-4.6%,-9.9%,-3.2%,·,·,
Nc1cccn2c(-c3ccc(Cl)cc3)cnc12,?,26.7µM*,15.8µM*,50.1µM*,-5.3%[11.4 µM],50.1µM*,?,?,
COc1cccc(CN2CCCN(CC(=O)Nc3ccc4c(c3)OCCO4)S2(=O)=O)c1,17.3%,·,·,-24.2%,-5.3%,-1.2%[12.7 µM],·,·,
Nn1c(=O)c2ccccc2n2c(SCc3ccc(C(F)(F)F)cc3)nnc12,16.5%,?,44.7µM*,4.8%,-19.3%,3.98µM*,?,i,
Cc1cnc2c(c1SCC(=O)NCc1ccc(F)cc1)c(=O)n(C)c(=O)n2C,8.3%,·,·,0.5%,-8.8%,9.0%[59 µM],·,·,
O=C(CSc1ccc(-c2ccco2)nn1)c1ccccc1,-3.9%,?,3.16µM*,50.1µM*,?,7.94µM*,9.37µM*,·,TbPYK inh=?;TbPYK ADP-Glo=31.6µM*
CC(C)(C)NC(=O)C(c1cccnc1)N(C(=O)c1ccc(Cl)nc1)C1CCCC1 (stereo unspecified),24.4%,-4.1%,3.55µM*,56.2µM*,0.0%,2.82µM*,0.1%,i,
CC(=O)c1ccc(OC(=O)CCc2nc3ccccc3s2)cc1,35.6%,?,15.8µM*,?,-16.8%,31.6µM*,33.2µM*,?,
Cc1ccccc1CS(=O)(=O)c1cn(CC(=O)N2CCOCC2)c2ccccc12,31.2%,-5.9%,-12.9%,?,-14.0%,·,·,·,
O=C(O)CCc1ccc(-c2cccs2)o1,?,?,2.82µM*,56.2µM*,100µM*,?,6.63µM*,·,G9a inh-2=7.94*
O=C(Cc1ccccc1F)Nc1nc(-c2ccc(F)c(F)c2)cs1,37.7%,1.1%,1.0%,4.4%,1.4%,9.0%,·,·,
CC(=O)O[C@H]1C(=O)[C@@]2(C)[C@H]([C@H](OC(=O)c3ccccc3)[C@]3(O)C[C@H](OC(=O)[C@H](O)C(NC(=O)c4ccccc4)c4ccccc4)C(C)=C1C3(C)C)[C@]1(OC(C)=O)CO[C@@H]1C[C@@H]2O (stereo partly specified),43.1%,0.5%,10µM*,-18.0%,-7.6%,12.2%[12.7 µM],29.6µM*,i,
COC(=O)c1ccc(-c2ccc(C3C4C=CCC(C)C4C(=O)N3Cc3ccccc3)c(F)c2)cc1 (stereo unspecified),38.0%,·,?,·,-17.2%,·,·,·,
C/C(CCN1CCCc2nc(C)c(C)cc21)=N\OC[C@@H](O)[C@@H]1O[C@@H]2OC(C)(C)O[C@@H]2[C@H]1O,·,·,13.8%,·,·,·,·,·,
CCN(CC)CCOCCOC(=O)C1(c2ccccc2)CCCC1,12.5%,-13.6%,50.1µM*!,·,31.6µM*,29.9µM*!,?,i,
Cc1cccc(C)c1OCC(=O)N[C@@H](Cc1ccccc1)[C@@H](O)C[C@H](Cc1ccccc1)NC(=O)[C@H](C(C)C)N1CCCNC1=O,·,·,-4.8%,·,·,-40.0%[12.7 µM],·,·,
O=C1CSc2ccccc2N1,37.2%,-4.1%,·,·,-23.3%,·,·,·,
CNC[C@H](O)c1ccc(O)c(O)c1,14.3%,-3.8%,25.1µM*!,50.1µM*,-28.1%,7.94µM*!,?,i,
O=C(NCCCn1ccnc1)c1nn2c(C(F)(F)F)cc(-c3ccc(Br)cc3)nc2c1Cl,?,-13.8%,1.12µM*,50.1µM*,44.7µM*,50.1µM*,?,·,
C[C@H](C(=O)O)c1ccc2cc(O)ccc2c1,·,·,3.6%,·,·,·,·,·,
O=C(O)COCc1nc2ccccc2s1,59.2%,-2.5%,25.1µM*,-25.1%,-1.7%,50.1µM*,-12.9%,?,

# Screens deposited in PubChem by National Center for Advancing Translational Sciences (NCATS).
